19 compounds from PubChem BioAssay (EPA / NIEHS) can be followed below.

Inconclusive results are not listed. Activity calls are given as the source filed them. Rule for the calls, unless noted: active = hit-call score of the fitted dose curve at least 0.9, where 1 is the maximum; inactive = score below 0.9.

Experiment [1] deals with human Vitamin D Receptor (VDR), VDR (gene 7421) (UniProt P11473). Briefly: ATG_VDR_TRANS: Attagene TRANS-FACTORIAL HepG2 Assay for human Vitamin D Receptor (VDR) (AID 2283022; active = hit-call score of the fitted dose curve at least 0.9, where 1 is the maximum). The procedure, abridged: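 Transactivation by an exogenous VDR-Gal4 chimera in transiently transfected HepG2 cells was measured as reporter transcript level 24 hours after chemical treatment. RT-PCR products were analysed by capillary electrophoresis and fitted in the positive direction relative to DMSO.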
Chain of human Vitamin D Receptor (VDR), VDR (gene 7421) (P11473 whole entry, looked up, the tested form may be a part): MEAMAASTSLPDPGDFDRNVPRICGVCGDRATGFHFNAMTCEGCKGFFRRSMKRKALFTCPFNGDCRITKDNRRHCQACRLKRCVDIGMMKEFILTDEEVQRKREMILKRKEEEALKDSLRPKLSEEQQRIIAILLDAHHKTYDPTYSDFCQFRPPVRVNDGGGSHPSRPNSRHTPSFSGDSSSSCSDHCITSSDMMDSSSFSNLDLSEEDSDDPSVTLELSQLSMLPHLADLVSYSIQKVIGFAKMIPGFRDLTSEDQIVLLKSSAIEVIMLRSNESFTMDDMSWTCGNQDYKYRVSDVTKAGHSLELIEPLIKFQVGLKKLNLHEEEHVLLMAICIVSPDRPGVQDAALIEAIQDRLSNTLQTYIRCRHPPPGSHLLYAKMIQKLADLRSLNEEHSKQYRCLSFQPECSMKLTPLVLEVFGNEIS

Experiment [2] can be described thus: BSK_3C_SRB: Viability Assessment in the BioMAP Diversity Plus: 3C Assay (AID 2283023).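 Note: fitted both ways against DMSO so a hit may be signal rise or drop.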 Conditions: primary human endothelial cells (HUVEC). An outline of the steps:
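Cytotoxicity readout in parallel HUVEC 3C cultures: after 24 h compound exposure, cells fixed with 10% TCA, stained with 0.1% SRB and read at 560 nm. Gain or loss relative to DMSO fitted.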

The nature of experiment [3]: BSK_3C_Vis: BioMAP Diversity Plus: 3C Assay for Morphology Visualization (AID 2283025).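 For AC50: light microscopy image of cell morphology used as background control.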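 Note: fitted both ways so gain or loss versus DMSO counts.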 Conditions: primary human endothelial cells (HUVEC). An outline of the steps:
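HUVEC, 3C system; light microscopy of morphology at 24 h post-dose. Bidirectional fit vs DMSO baseline. Secondary readout, background-control function.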

Read-out in experiment [4]: Pselectin, SELP (gene 6403)
Briefly: BSK_4H_Pselectin: BioMAP Diversity Plus: 4H Assay for Pselectin Biomarker Activity (AID 2283026). The settings on record: primary human endothelial cells (HUVEC); actives raise or lower the signal. An outline of the steps:
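HUVEC, 24 h chemical exposure; P-selectin read by ELISA. Bidirectional curve fit vs DMSO baseline; gain or loss of signal scored.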

A short description of experiment [5]: BSK_4H_SRB: Viability Assessment in the BioMAP Diversity Plus: 4H Assay (AID 2283027).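 For AC50: curves fitted both ways versus DMSO so AC50 may be loss or gain.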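 Note: cells exposed to compound for 24 h before staining.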 Conditions: primary human endothelial cells (HUVEC). An outline of the steps:
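HUVEC, 24 h post-dose; 10% TCA fix, 0.1% SRB stain, A560 nm. Total protein = overt cytotoxicity, parallel to biomarker read. Bidirectional fit vs DMSO baseline.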

Experiment [6] can be described thus: BSK_BE3C_SRB: Viability Assessment in the BioMAP Diversity Plus: BE3C Assay (AID 2283028).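 For AC50: fitted both ways so AC50 may mark signal gain or loss versus DMSO.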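 Note: measured 24 h after chemical dosing.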 The settings on record: primary human bronchial epithelial cells. The procedure, abridged: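 Cytotoxicity read-out: SRB (0.1%) staining of TCA-fixed (10%) human lung bronchial epithelial cells, absorbance 560 nm, 24 h post-dosing. Curves fitted both directions relative to DMSO.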

Read-out in experiment [7]: Thrombomodulin, THBD (gene 7056)
As to the kind of experiment: BSK_3C_Thrombomodulin: BioMAP Diversity Plus: 3C Assay for Thrombomodulin Biomarker Activity (AID 2283029). Conditions: primary human endothelial cells (HUVEC); actives raise or lower the signal. The procedure, abridged:
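HUVEC, 3C conditions; compound 24 h; thrombomodulin by ELISA; bidirectional curve fit vs DMSO baseline; parallel SRB total-protein staining for cytotoxicity.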

Read-out in experiment [8]: Vascular endothelial growth factor receptor 2 (Homo sapiens) (UniProt P35968)
As to the kind of experiment: BSK_4H_VEGFRII: BioMAP Diversity Plus: 4H Assay for Vascular endothelial growth factor receptor 2 (VEGFR2) Biomarker Activity (AID 2283031).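 For AC50: cell-surface VEGFR2 protein level quantified by ELISA.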 The settings on record: primary human endothelial cells (HUVEC); actives raise or lower the signal. An outline of the steps: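 Measured by ELISA after 24 h of compound treatment: VEGFR2 on primary human umbilical vein endothelial cells, fitted in both directions relative to DMSO. Parallel cultures received SRB staining (560 nm) for overt cytotoxicity.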

Read-out in experiment [9]: Urokinase-type plasminogen activator receptor (uPAR), PLAUR (gene 5329)
Briefly: BSK_4H_uPAR: BioMAP Diversity Plus: 4H Assay for Urokinase-type plasminogen activator receptor (uPAR) Biomarker Activity (AID 2283030). Conditions: primary human endothelial cells (HUVEC); actives raise or lower the signal. An outline of the steps: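 uPAR level read by ELISA on HUVEC cultures (BioMAP 4H) 24 h post-dosing, analyzed for gain or loss relative to DMSO. Parallel SRB staining assessed overt cytotoxicity.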

Read-out in experiment [10]: Matrix Metallopeptidase 1 (MMP1), MMP1 (gene 4312)
Briefly: BSK_BE3C_MMP1: BioMAP Diversity Plus: BE3C Assay for Matrix Metallopeptidase 1 (MMP1) Biomarker Activity (AID 2283024). Conditions: primary human bronchial epithelial cells; actives raise or lower the signal. The procedure, abridged:
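ELISA read-out of MMP1 in human lung bronchial epithelial primary cultures, 24 h post-dose; bidirectional curve fit vs DMSO baseline, gain or loss of signal scored.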

For the compound `CCCCCCOC(=O)CC(CC(=O)OCCCCCC)(OC(=O)CCC)C(=O)OCCCCCC`, the compound was called inactive in experiment [1], in experiment [2], in [3], in experiment [4], in experiment [5] and in experiment [6]. Also, the outcome in [7] and in experiment [8] was inactive.
On to `NNC(=O)c1ccncc1`, for which the compound was classed as inactive in experiment [1], in [2], in experiment [4], in [5], in experiment [6] and in experiment [7]. The result in experiment [9] and in experiment [8] was inactive.
With `Cc1nccn1-c1ccc(Sc2cccc(C3(C(N)=O)CCOCC3)c2)cc1`, the AC50 (in general, the midpoint of the concentration-response curve, whichever way the signal moves) in [1] is 38 µM (active); in experiment [2] it was 9.18 µM (active); in experiment [10] it was 8.1 µM (active); in [7], 8.22 µM (active). For the same compound, the result in [3], in experiment [4], in [5], in experiment [6] and in experiment [8] was inactive.
With `c1ccc2c(c1)-c1cccc3c1c-2cc1ccccc13`, the call in experiment [1], in experiment [2], in experiment [4], in [5], in experiment [6] and in [7] was inactive. Further, the result in experiment [9] and in experiment [8] was inactive.
Take `Cc1ccc(S(=O)(=O)NC(=O)NN2CCCCCC2)cc1`: the outcome in experiment [1], in experiment [2], in experiment [10], in experiment [4], in [5] and in experiment [6] was inactive. Besides, the result in experiment [7], in [9] and in experiment [8] was inactive.
With `COc1cc(C(C)C)c2c(c1)S(=O)(=O)N(COc1cc(=O)n3cccc(OCCN4CCCCC4)c3n1)C2=O`, the result in experiment [1], in [2], in [10], in experiment [5], in experiment [7] and in experiment [8] was inactive. The AC50 in experiment [4] was 5 µM (active); in [6] it was 8.23 µM (active).
In the case of `C[Si](C)(C)C(F)(F)C(F)(F)C(F)(F)F`, the compound was called inactive in [1], in [2], in [10], in experiment [4], in experiment [5] and in [6]. Also, the outcome in experiment [7], in experiment [9] and in [8] was inactive.
As for `FC(F)(F)COC(OCC(F)(F)F)OCC(F)(F)F`, the outcome in experiment [1], in experiment [2], in experiment [4], in [5], in experiment [6] and in [7] was inactive. Also, the outcome in experiment [9] and in [8] was inactive.
Regarding `S=P(N1CC1)(N1CC1)N1CC1`, the compound was called inactive in experiment [1], in experiment [2], in experiment [3], in [4], in [5] and in experiment [6]. Moreover, the outcome in experiment [7], in experiment [9] and in [8] was inactive.
Turning to `CCCCCCCCCCCCCCO`, the compound was called inactive in [1], in [10], in [6] and in experiment [7]. Further, the AC50 in [2] was 31.3 µM (active); in [4], 33.1 µM (active); in experiment [5], 34 µM (active); in experiment [9], 32.6 µM (active); in experiment [8], 32.6 µM (active).
As for `COc1cc2c(c(OC)c1OC)-c1ccc(OC)c(=O)cc1[C@@H](NC(C)=O)CC2`, the compound was classed as inactive in experiment [1], in experiment [6], in [7] and in experiment [8]. For the same compound, the AC50 was 0.148 µM (active) in experiment [2]; 0.488 µM (active) in experiment [3]; 0.293 µM (active) in [4]; 0.148 µM (active) in experiment [5]; 0.148 µM (active) in experiment [9].
In the case of `O=C(Cl)C(F)(F)C(F)(F)C(F)(F)C(=O)Cl`, the outcome in [1], in experiment [2], in [4], in experiment [5], in [6] and in experiment [7] was inactive. In addition, the outcome in [8] was inactive.
On to `O=S(=O)(O)c1ccc(N=Nc2c(O)ccc3cc(S(=O)(=O)O)ccc23)cc1`, for which the call in [1], in experiment [2], in experiment [10], in experiment [3], in [4] and in experiment [5] was inactive. The outcome in experiment [6], in [7] and in [8] was inactive.
Turning to `c1ccc2cc3ccccc3cc2c1`, the outcome in [1], in experiment [2], in experiment [10], in experiment [3], in experiment [4] and in experiment [5] was inactive. Moreover, the result in experiment [6], in [7], in experiment [9] and in experiment [8] was inactive.
Regarding `CCCCCCCC/C=C\CCCCCCCC(=O)OC[C@@H](O)[C@H]1OC[C@H](O)[C@H]1O`, the outcome in experiment [1], in [2], in experiment [10], in experiment [4], in experiment [5] and in [6] was inactive. The result in [7] and in [8] was inactive.
For the compound `CCCC(CCC)C(=O)O`, the outcome in experiment [1], in experiment [2], in experiment [3], in experiment [4], in [5] and in [6] was inactive. In addition, the result in experiment [7], in experiment [9] and in experiment [8] was inactive.
With `O=C(O)CO`, the call in [1] was inactive.
Take `NC(=O)N(O)[C@@H]1COc2cc(OCc3ccccc3)ccc21`: the outcome in experiment [1], in experiment [2], in experiment [10], in experiment [4], in experiment [5] and in experiment [6] was inactive. Further, the outcome in [7] and in experiment [8] was inactive.
In the case of `CCCCCCCCN(C)C`, the outcome in experiment [1], in experiment [2], in [10], in [4], in [5] and in experiment [6] was inactive. Also, the outcome in experiment [7] and in experiment [8] was inactive.
